Test results published in PubChem BioAssay (Tox21).
Inconclusive results are not listed. Activity calls are given as the source filed them. Unless noted, calls come from the whole dose curve; as a rule, active = well fitted curve in the direction sought with a large enough effect in the repeat runs; inconclusive = weak or mixed curves; inactive = no such curve, though single readings can be large; an effect the other way counts as inactive or inconclusive.

Legend:
[1] = qHTS assay to identify aromatase inhibitors - cell viability counter screen (AID 743084);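 note: cells stimulated with testosterone during compound exposure; nearly all actives have a fitted effect of over 55% in size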
[2] = qHTS assay to identify small molecule that activate the aryl hydrocarbon receptor (AhR) signaling pathway - cell viability counter screen (AID 743086);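 note: HepG2 liver cells carrying the AhR DRE luciferase reporter; series mostly up to about 70 µM; nearly all actives have a fitted effect of over 45% in size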
Outline: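 HepG2-AhR-luc (HG2L7.5c1) cells, 4000/well, treated 24 h at 37 C with compound; viability measured as CellTiter-Fluor fluorescence after 30 min in the same wells as the luciferase read.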

[3] = molecular target: Peroxisome proliferator-activated receptor gamma (Homo sapiens) (UniProt P37231); experiment: qHTS assay to identify small molecule agonists of the peroxisome proliferator-activated receptor gamma (PPARg) signaling pathway (AID 743094; active = well fitted activation curve with a large enough effect in the signal ratio in the repeat runs, not every such curve was filed as active; the % refers to the signal ratio)
Peroxisome proliferator-activated receptor gamma (Homo sapiens), sequence (P37231 whole entry, looked up): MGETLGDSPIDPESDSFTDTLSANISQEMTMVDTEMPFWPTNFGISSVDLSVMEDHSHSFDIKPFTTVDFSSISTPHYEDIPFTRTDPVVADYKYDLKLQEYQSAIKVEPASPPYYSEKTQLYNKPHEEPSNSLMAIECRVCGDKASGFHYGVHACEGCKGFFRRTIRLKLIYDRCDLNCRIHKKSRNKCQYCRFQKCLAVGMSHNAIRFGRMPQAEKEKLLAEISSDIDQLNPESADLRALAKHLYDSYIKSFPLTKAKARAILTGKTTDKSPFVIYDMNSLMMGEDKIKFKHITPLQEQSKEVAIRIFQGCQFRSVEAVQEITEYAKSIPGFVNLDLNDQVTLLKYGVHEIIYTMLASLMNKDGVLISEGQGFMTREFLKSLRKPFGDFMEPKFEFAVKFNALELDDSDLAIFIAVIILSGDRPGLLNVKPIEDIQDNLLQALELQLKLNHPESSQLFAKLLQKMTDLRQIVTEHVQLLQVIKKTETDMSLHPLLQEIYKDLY
Outline: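 Agonist activity was taken from a beta-lactamase reporter (FRET substrate, 1 h at room temperature) in HEK293H cells carrying a PPARg UAS-bla construct. Compounds in DMSO were incubated 17 h at 37C after a 5 h cell pre-incubation.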

[4] = molecular target: Peroxisome proliferator-activated receptor gamma (Homo sapiens) (UniProt P37231); experiment: qHTS assay to identify small molecule antagonists of the peroxisome proliferator-activated receptor gamma (PPARg) signaling pathway (AID 743191; calls by dose curve; note: series mostly up to about 63 µM; nearly all actives have a fitted effect of over 30% in size)
Outline: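 GeneBLAzer PPARg UAS-bla HEK293H cells, 5 h post-plating, exposed to compounds 17 h at 37C. LiveBLAzer B/G FRET substrate added for 1 h at room temperature; beta-lactamase reporter read by fluorescence intensity.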

[5] = qHTS assay to identify small molecule antagonists of the peroxisome proliferator-activated receptor gamma (PPARg) signaling pathway - cell viability counter screen (AID 743194); note: nearly all actives have a fitted effect of over 55% in size
Outline: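 Cytotoxicity counter screen in PPARg-bla HEK293H cells, same wells as reporter assay. Compounds plus 50 nM rosiglitazone (final) for 17 h at 37 C, then viability read by CellTiter-Glo luminescence.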

[6] = qHTS assay for small molecule agonists of the antioxidant response element (ARE) signaling pathway - cell viability counter screen (AID 743203; calls by dose curve; note: nearly all actives have a fitted effect of over 55% in size)
Outline: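 Viability counter screen: CellTiter-Glo luminescence, read after 30 min at room temperature, in ARE-bla HepG2 wells. Compound exposure lasted 16 h at 37C/5% CO2, following a 5 h pre-incubation of the cells after plating.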

[7] = qHTS assay for small molecule activators of the heat shock response signaling pathway - cell viability counter screen (AID 743209); note: nearly all actives have a fitted effect of over 50% in size
Outline: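 Cytotoxicity counter screen run in the same wells as the heat-shock bla reporter assay: HeLa HSE-bla cells, 5 h compound exposure at 37 C, viability read by CellTiter-Glo luminescence.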

[8] = qHTS assay to identify small molecule antagonists of the peroxisome proliferator-activated receptor delta (PPARd) signaling pathway - cell viability counter screen (AID 743213); note: nearly all actives have a fitted effect of over 50% in size
Outline: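 HEK293H PPARd UAS-bla cells, 5 h pre-incubation, compound + L165041 300 nM final, 17 h 37 C; B/G FRET substrate 2 h RT; then CellTiter-Glo 30 min RT, luminescence.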

[9] = qHTS assay to identify small molecule agonists of the farnesoid-X-receptor (FXR) signaling pathway - cell viability counter screen (AID 743218); note: nearly all actives have a fitted effect of over 45% in size
Outline: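 Viability counter screen in the same wells: CellTiter-Glo luminescence, 30 min room-temperature incubation, measured after the beta-lactamase read. Cells were GeneBLAzer FXR-UAS-bla HEK 293T, compound-treated 16 h at 37C.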

[10] = molecular target: Bile acid receptor (Homo sapiens) (UniProt Q96RI1); experiment: qHTS assay to identify small molecule agonists of the farnesoid-X-receptor (FXR) signaling pathway (AID 743220; active = well fitted activation curve with a large enough effect in the signal ratio in the repeat runs, not every such curve was filed as active; the % refers to the signal ratio)
Bile acid receptor (Homo sapiens), sequence (Q96RI1 whole entry, looked up): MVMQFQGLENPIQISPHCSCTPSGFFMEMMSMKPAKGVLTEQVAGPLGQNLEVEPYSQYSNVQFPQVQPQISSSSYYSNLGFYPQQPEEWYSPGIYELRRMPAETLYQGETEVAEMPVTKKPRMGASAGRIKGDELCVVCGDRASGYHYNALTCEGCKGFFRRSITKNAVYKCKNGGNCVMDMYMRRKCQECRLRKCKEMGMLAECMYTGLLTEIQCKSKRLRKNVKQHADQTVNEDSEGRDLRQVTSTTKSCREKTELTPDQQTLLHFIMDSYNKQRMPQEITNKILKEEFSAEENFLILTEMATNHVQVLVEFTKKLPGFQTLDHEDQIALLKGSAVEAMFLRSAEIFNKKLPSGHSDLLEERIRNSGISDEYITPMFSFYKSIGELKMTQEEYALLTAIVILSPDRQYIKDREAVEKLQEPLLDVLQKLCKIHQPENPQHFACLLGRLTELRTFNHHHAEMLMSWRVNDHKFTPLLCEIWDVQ
Outline: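 FXR-UAS-bla HEK 293T cells carrying a UAS-driven beta-lactamase reporter were plated for 5 h at 37C/5% CO2, then exposed to DMSO-dissolved Tox21 10K compounds for 16 h at 37C. A LiveBLAzer B/G FRET substrate was loaded for 2 h at room temperature before fluorescence reading.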

[11] = qHTS assay to identify small molecule antagonists of the farnesoid-X-receptor (FXR) signaling pathway - cell viability counter screen (AID 743221; active = well fitted cell-killing curve with a large enough effect in the repeat runs, not every such curve was filed as active; note: nearly all actives have a fitted effect of over 50% in size)
Outline: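 GeneBLAzer FXR-UAS-bla HEK 293T cells, compound plus chenodeoxycholic acid (50 uM final), 16 h at 37 C. CellTiter-Glo added to the same wells after the beta-lactamase read; luminescence read after 30 min at room temperature as viability.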

[12] = molecular target: Vitamin D3 receptor (Homo sapiens) (UniProt P11473); experiment: qHTS assay to identify small molecule agonists of the vitamin D receptor (VDR) signaling pathway (AID 743222; calls by dose curve)
Vitamin D3 receptor (Homo sapiens), sequence (P11473 whole entry, looked up): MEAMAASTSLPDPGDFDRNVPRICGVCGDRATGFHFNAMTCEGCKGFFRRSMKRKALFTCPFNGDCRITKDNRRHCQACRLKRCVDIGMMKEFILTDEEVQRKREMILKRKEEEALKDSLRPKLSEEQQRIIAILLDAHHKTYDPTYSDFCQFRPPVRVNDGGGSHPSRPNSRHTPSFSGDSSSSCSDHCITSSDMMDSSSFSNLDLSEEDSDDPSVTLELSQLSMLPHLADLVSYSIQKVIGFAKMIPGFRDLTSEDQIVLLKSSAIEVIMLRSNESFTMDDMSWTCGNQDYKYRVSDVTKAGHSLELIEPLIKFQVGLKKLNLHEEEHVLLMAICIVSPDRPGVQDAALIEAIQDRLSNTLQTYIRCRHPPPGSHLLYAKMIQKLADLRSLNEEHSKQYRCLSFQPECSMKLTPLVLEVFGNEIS
Outline: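 Agonist mode, beta-lactamase reporter: fluorescence from LiveBLAzer B/G FRET substrate (2 h, room temperature) read after 16 h compound treatment at 37 C of VDR-bla cells, which were pre-incubated 4 h after seeding.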

[13] = molecular target: Vitamin D3 receptor (Homo sapiens) (UniProt P11473); experiment: qHTS assay to identify small molecule antagonists of the vitamin D receptor (VDR) signaling pathway (AID 743223; active = well fitted inhibition curve with a large enough effect in the signal ratio in the repeat runs, not every such curve was filed as active; the % refers to the signal ratio)
Outline: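 VDR-bla cells were treated with compound plus 3 nM final 1alpha,25-dihydroxyvitamin D3 for 16 h at 37C. Beta-lactamase reporter read by B/G FRET substrate fluorescence after 2 h at room temperature. qHTS format.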

[14] = qHTS assay for small molecule agonists of the antioxidant response element (ARE) signaling pathway (AID 743202; active = well fitted activation curve with a large enough effect in the signal ratio in the repeat runs, not every such curve was filed as active; the % refers to the signal ratio)
Outline: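 HepG2 ARE-bla reporter line, 2,000 cells/well; 5 h preincubation 37 C/5% CO2; compound (DMSO) 16 h 37 C; B/G FRET substrate 2 h RT; fluorescence intensity.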

[15] = qHTS assay for small molecule activators of the heat shock response signaling pathway (AID 743210; active = well fitted activation curve with a large enough effect in the signal ratio in the repeat runs, with a control signal flat, not every such curve was filed as active; the % refers to the signal ratio;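 note: HeLa cells with beta-lactamase reporter driven by heat shock elements; series mostly up to about 63 µM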)
Outline: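 Beta-lactamase reporter read-out: FRET substrate fluorescence after 2.5 h at RT, following 5 h compound treatment at 37 C of HeLa cells carrying HSE-driven bla reporter; quantitative HTS format.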

[16] = qHTS assay to identify small molecule agonists of the peroxisome proliferator-activated receptor delta (PPARd) signaling pathway - cell viability counter screen (AID 743211); note: nearly all actives have a fitted effect of over 55% in size
Outline: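 PPARd-bla HEK293H cells (3000/well) were pre-incubated 5 h at 37 C, then exposed to compound for 17 h at 37 C. After 2 h with LiveBLAzer substrate, CellTiter-Glo was added to the same wells; luminescence read after 30 min at room temperature.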

[17] = molecular target: Peroxisome proliferator-activated receptor delta (Homo sapiens) (UniProt Q03181); experiment: qHTS assay to identify small molecule agonists of the peroxisome proliferator-activated receptor delta (PPARd) signaling pathway (AID 743212; calls by dose curve)
Peroxisome proliferator-activated receptor delta (Homo sapiens), sequence (Q03181 whole entry, looked up): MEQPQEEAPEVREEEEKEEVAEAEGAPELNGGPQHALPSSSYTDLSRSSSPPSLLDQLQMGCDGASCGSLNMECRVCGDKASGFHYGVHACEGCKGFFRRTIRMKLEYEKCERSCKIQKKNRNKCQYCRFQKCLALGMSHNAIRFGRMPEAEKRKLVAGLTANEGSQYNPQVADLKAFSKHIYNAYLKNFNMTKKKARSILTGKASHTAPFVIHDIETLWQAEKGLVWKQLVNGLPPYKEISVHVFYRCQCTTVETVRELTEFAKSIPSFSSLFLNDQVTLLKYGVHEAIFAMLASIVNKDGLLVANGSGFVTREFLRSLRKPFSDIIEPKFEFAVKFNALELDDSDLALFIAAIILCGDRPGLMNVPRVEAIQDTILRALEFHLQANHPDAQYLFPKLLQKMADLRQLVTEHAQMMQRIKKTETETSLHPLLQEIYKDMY
Outline: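 Read-out: beta-lactamase FRET fluorescence after 2 h room-temperature incubation with LiveBLAzer B/G substrate. Cells were HEK293H carrying a UAS-bla reporter for PPARd, treated at 37 C with DMSO-dissolved compounds.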

[18] = molecular target: Peroxisome proliferator-activated receptor delta (Homo sapiens) (UniProt Q03181); experiment: qHTS assay to identify small molecule antagonists of the peroxisome proliferator-activated receptor delta (PPARd) signaling pathway (AID 743215; active = well fitted inhibition curve with a large enough effect in the signal ratio in the repeat runs, not every such curve was filed as active; the % refers to the signal ratio;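 note: cells stimulated with agonist L165041 at 300 nM final during compound exposure; series mostly up to about 62 µM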)
Outline: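 Agonist L165041 (300 nM final) added with compound to PPARd-bla HEK293H UAS-bla reporter cells; 17 h incubation at 37 C. Read-out: LiveBLAzer FRET substrate, 2 h at room temperature, fluorescence intensity.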

[19] = molecular target: Bile acid receptor (Homo sapiens) (UniProt Q96RI1); experiment: qHTS assay to identify small molecule antagonists of the farnesoid-X-receptor (FXR) signaling pathway (AID 743217; active = well fitted inhibition curve with a large enough effect in the signal ratio in the repeat runs, not every such curve was filed as active; the % refers to the signal ratio)
Outline: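 Antagonist mode: chenodeoxycholic acid at 50 uM final stimulates a UAS-driven beta-lactamase reporter in HEK 293T FXR-bla cells during 16 h, 37C compound exposure. Read-out is FRET substrate fluorescence after 2 h at room temperature.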

Measured: Potency

CCC(=O)c1ccc(O)cc1
inactive: [1] | [2] | [3] | [4] | [5] | [6] | [7] | [8] | [9] | [10] | [11] | [12] | [13]

O=C(O)C(=O)Nc1cccc(-c2nn[nH]n2)c1
inactive: [1] | [2] | [3] | [5] | [14] | [6] | [7] | [15] | [16] | [8] | [9] | [10] | [11] | [12] | [13]

CO/N=C(/C(=O)N[C@@H]1C(=O)N2C(C(=O)O)=C(Cn3nnc(C)n3)CS[C@H]12)c1csc(N)n1
inactive: [2] | [5] | [14] | [6] | [7] | [15] | [8] | [9] | [10] | [11] | [12] | [13]

COc1ccc(OC)c(NC(=O)CC(C)=O)c1
inactive: [2] | [5] | [14] | [6] | [7] | [15] | [16] | [17] | [8] | [9] | [11] | [12] | [13]

CCC(C)(CCC(C)C)C(=O)[O-].CCC(C)(CCC(C)C)C(=O)[O-].[Zn+2] (stereo unspecified)
inactive: [2] | [14] | [7] | [16] | [17] | [8] | [9] | [11] | [12]

CC(C)C(=O)Nc1cccc(C(F)(F)F)c1
inactive: [5] | [14] | [6] | [7] | [15] | [16] | [17] | [8] | [18] | [9] | [11] | [12] | [13]

CC(C)=CC(C)(C)C
inactive: [2] | [5] | [14] | [6] | [7] | [15] | [16] | [8] | [19] | [9] | [10] | [11] | [12] | [13]

O=S(=O)(O)c1cc(O)ccc1O
inactive: [5] | [6] | [7] | [15] | [16] | [17] | [8] | [18] | [11] | [12] | [13]

O=C(CN1CCN(Cc2ccc3c(c2)OCO3)CC1)N1c2ccccc2Sc2ccccc21
inactive: [1] | [4] | [5] | [7] | [16] | [8] | [9] | [11] | [12] | [13]

C=CCOCC(CO)(COCC=C)COCC=C
inactive: [1] | [2] | [14] | [6] | [7] | [15] | [16] | [17] | [8] | [11] | [12] | [13]

Cc1ccc(C(=O)C(=O)O)cc1C
inactive: [4] | [5] | [14] | [6] | [7] | [15] | [16] | [17] | [8] | [18] | [9] | [11] | [12] | [13]
